Screening data (PubChem)
An excerpt weighted towards active compounds, which were near 5.4% of everything screened.
rCAG binder-1: binds r(CAG) RNA repeats | AID 651821 | r(CAG) RNA repeat, TO-PRO-1 dye displacement fluorescence | 1.3% of 370,000 active | inhibition, % at 3 µM;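 active = inhibition above the plate cutoff, the mean of all test compounds on that plate plus 3 SD, cut at about 35% in these data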;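 note: higher means more dye released from RNA so lower well fluorescence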
ALR H2O2 inh: human ALR oxidase inhibition via reduced H2O2. 3.8% of 290,000 active. inhibition, % (concentration not given with the values). purified ALR, DTT oxidation, H2O2 HRP-luminol luminescence;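 active = mean replicate inhibition above about 79%, with every replicate also reaching it, limit read from the data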
A3G deaminase: APOBEC3G (human) deaminase inhibition; inhibition, % at 20 µM; recombinant A3G, ssDNA deamination FAM/TAMRA fluorescence; 0.28% of 330,000 active; Q9HC16; AID 493012;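 active = inhibition of at least 40% at 20 µM, with no more than 30% in the related APOBEC3A deaminase screen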
A3A deaminase: blocks human APOBEC3A ssDNA deamination. recombinant A3A, FAM/TAMRA ssDNA deamination fluorescence. inhibition, % at 20 µM. 0.41% of 330,000 active. AID 493011;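 active = at least 40% inhibition at 20 µM here, with at most 30% in a related deaminase screen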
Target sequence (P31941 whole entry, looked up): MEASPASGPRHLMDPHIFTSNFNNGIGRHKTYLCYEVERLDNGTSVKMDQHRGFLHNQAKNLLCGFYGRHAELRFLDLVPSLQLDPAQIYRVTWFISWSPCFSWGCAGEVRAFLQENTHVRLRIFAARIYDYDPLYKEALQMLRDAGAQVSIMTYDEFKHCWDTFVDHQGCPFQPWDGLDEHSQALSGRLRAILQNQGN
PHOSPHO1 block: PHOSPHO1 (human) inhibition. Q8TCT1. recombinant PHOSPHO1, absorbance phosphatase assay. inhibition, % at 13.3 µM. 1.1% of 290,000 active. AID 1565; in the data active = inhibition above about 60%
Target sequence (Q8TCT1 whole entry, looked up): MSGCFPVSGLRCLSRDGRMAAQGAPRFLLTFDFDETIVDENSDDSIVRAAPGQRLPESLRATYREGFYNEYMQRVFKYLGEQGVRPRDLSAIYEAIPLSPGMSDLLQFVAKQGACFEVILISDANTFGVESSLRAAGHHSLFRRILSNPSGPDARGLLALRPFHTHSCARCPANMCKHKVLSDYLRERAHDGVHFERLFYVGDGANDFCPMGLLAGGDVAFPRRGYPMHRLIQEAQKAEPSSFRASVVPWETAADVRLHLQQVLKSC
aDG glyco up: increases alpha dystroglycan glycosylation; Pro5-aDG cells, alpha-DG glycosylation AlphaScreen (IIH6); 0% Pro5, 100% B10-LARGE cell signal; 0.22% of 360,000 active; activation, % at 10 µM;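 active = activation of at least 8% versus controls, or a plate z-score of at least 8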;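 note: Pro5 are CHO cells carrying HIG-tagged alpha-DG that lacks glycosylation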
aDG conf: confirmation of alpha dystroglycan glycosylation activators | shares compounds with aDG glyco up | Pro5-aDG cells, alpha-DG glycosylation, IIH6 AlphaLISA; scaled to LARGE-overexpressing B10 cells as 100% | activation, % at 10 µM (by protocol) | 17% of 600 active | AID 651671;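 active = activation of at least 7% in one or more replicates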;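 note: cells exposed to compound for two days before detection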
rCAG bind conf: r(CAG) RNA repeat binding, confirmation | shares compounds with rCAG binder-1 | TO-PRO-1 dye displacement fluorescence | inhibition, % at 3 µM | 70% of 4,300 active;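 active = inhibition above a per-plate cutoff, the mean inhibition of sample wells plus 3 SD, cut at about 35% in these data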;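 note: loss of TO-PRO-1 fluorescence as compound displaces dye from 1x1 AA loop RNA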
DNA CAG counter: counter-screen for rCAG RNA binders: DNA CAG dye complex inhibitors | inhibition, % at 3 µM | d(CAG) DNA oligo TO-PRO-1 dye displacement, fluorescence | 94% of 4,300 active | shares compounds with rCAG binder-1;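 active = inhibition above its plate's cutoff, the mean test-well inhibition plus 3 SD, cut at about 4.8% in these data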;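 note: hits displace the dye from DNA and so lower well fluorescence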
DNA CAG DR: disrupts DNA CAG TO-PRO-1 complex in dose response; shares compounds with rCAG binder-1; DNA CAG/GTC duplex TO-PRO-1 dye displacement fluorescence; IC50, µM; 20% of 250 active; AID 686960; in the data active = IC50 below about 10 µM
dCAG TOPRO ctr: inhibits DNA CAG/GTC TO-PRO-1 complex, rCAG binder counter-screen; shares compounds with rCAG binder-1; d(CAG) DNA duplex TO-PRO-1 dye displacement, fluorescence; IC50, µM; 80% of 30 active; AID 720649
rCAG binder-2: r(CAG) repeat RNA binding, TO-PRO-1 displacement; shares compounds with rCAG binder-1; r(CAG) RNA TO-PRO-1 dye displacement, fluorescence; IC50, µM; 100% of 30 active
Large screens that a line does not name were inactive (follow-up assays come after a bar, where shown). Unless noted, the rule behind the calls is not given here.

COCCCNc1nc2c(c(=O)[nH]c(=O)n2C)n1CC(O)COc1ccccc1 (configuration not stated)	PHOSPHO1 block 91.7, aDG glyco up 10.9 | aDG conf inactive
CC(C)c1ccc(NC2CCCN(C(=O)c3cc(C(C)C)[nH]n3)C2)cc1 (configuration not stated)	none (no result: ALR H2O2 inh)
COc1ccc(/C=N/NC(=O)c2ccccc2Cl)cc1CSc1nc2ccccc2s1	none
Cc1cc(OC(C)C(=O)NCCN2CCOCC2)c2c(C)cc(=O)oc2c1 (configuration not stated)	aDG glyco up 8.3 | aDG conf inactive
CCOC(=O)c1ccccc1NC(=O)c1ccc2c(SCC(=O)O)c3c(nc2c1)CCCC3	rCAG binder-1 45.5 | rCAG bind conf 73.6 | DNA CAG counter 30.1 | DNA CAG DR 7.14 | dCAG TOPRO ctr 5.47 | rCAG binder-2 2.98
COC(=O)CN1C(=O)N/C(=C/c2ccc(OC)cc2)C1=O	none
CCOc1ccc(C(=O)Nc2nc3ccccc3[nH]2)cc1OCC	aDG glyco up 7.9 | aDG conf inactive
C=CCCC1(CCC)C(=O)/C(=C(\O)c2ccccc2)C(=O)C(CCC)=C1OC (configuration not stated)	none (no result: ALR H2O2 inh, A3G deaminase, A3A deaminase, PHOSPHO1 block, aDG glyco up)
CCOc1cccc(C=NNc2nc(=O)cc(C(=O)OC)s2)c1O	none (no result: ALR H2O2 inh, A3G deaminase, A3A deaminase, PHOSPHO1 block, aDG glyco up)
Cc1ccc(NC(=O)CN2C(=O)N/C(=C\c3cccn3-c3cccc(C(=O)O)c3)C2=O)cc1	none (no result: rCAG binder-1, ALR H2O2 inh)
C/C(=N/NC(=O)c1sc(NS(=O)(=O)c2ccccc2)nc1C)c1ccccc1	rCAG binder-1 58 | rCAG bind conf inactive | DNA CAG counter 7.1
CN1CC[n+]2cnc3ccccc3c21	aDG glyco up 6.2 | aDG conf inactive
O=C(NC1CCCCC1)c1ccc(-c2cn[nH]c2)c2ccoc12	none (no result: ALR H2O2 inh, A3G deaminase, A3A deaminase, PHOSPHO1 block)
CCOc1ccc(CNc2ccc3c(c2)ncn3C(C)(C)C)cc1	none
CCOC(=O)CN1CCCc2nc(C)c(C)cc21	none (no result: ALR H2O2 inh, A3G deaminase, A3A deaminase, PHOSPHO1 block, aDG glyco up)
COc1cccc(-c2nc3nc(C)cc(C)n3c2NCc2ccccc2)c1	aDG glyco up 5.3 (no result: ALR H2O2 inh, A3G deaminase, A3A deaminase, PHOSPHO1 block) | aDG conf inactive
COc1ccccc1CCNCc1ccc(OC)c(OCc2ccccc2)c1	aDG glyco up 5.6 | aDG conf inactive
CCCCOc1ccc(C(=O)NCC(=O)NCc2ccccn2)cc1	aDG glyco up 7.3 (no result: PHOSPHO1 block) | aDG conf inactive
COc1ccc2[nH]c3c(N4CCN(Cc5ccc6c(c5)OCO6)CC4)ncnc3c2c1	ALR H2O2 inh 97, aDG glyco up 8.3 | aDG conf inactive
Cn1c(-c2ccccc2)cnc1NCc1cccc([N+](=O)[O-])c1	none
CC(C)C[C@@H](CN)NC(=O)c1nc[nH]c1C(=O)N[C@@H](C)C(=O)CNC[C@H](C)NC(=O)c1nc[nH]c1C(=O)N[C@@H](Cc1ccccc1)C(=O)O	none (no result: ALR H2O2 inh, A3G deaminase, A3A deaminase, PHOSPHO1 block)
COc1cccc(-c2nnc3sc(-c4ccc(Br)o4)nn23)c1	none (no result: ALR H2O2 inh, A3G deaminase, A3A deaminase, PHOSPHO1 block, aDG glyco up)
COc1ccc(CN(C)S(=O)(=O)c2nnc(NC(=O)c3ccccc3)s2)cc1OC	none
Cc1sc(NC(=O)c2sc3nc4c(C)cccc4cc3c2N)c(C#N)c1C	rCAG binder-1 67.7 | rCAG bind conf 60.0 | DNA CAG counter 32.2
